From PubChem
CYP2C9 inh – blockers of cytochrome P450 2C9 activity – biochemical, luminescence, ADME assay, primary screen | CYP2C9 Supersomes, luciferin-H conversion | hit rate 20% among 96,000 | AID 777, 2007 | inhibition, % at 5 µM | P11712;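 active = blocking of liver enzyme CYP2C9 beyond about 50% at 5 µM, limit read from the data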
CYP2C9 act – human CYP2C9 activators, primary screen, biochemical, luminescence | recombinant CYP2C9, luciferin-H conversion; stronger effect = higher value; factor 1 = untreated enzyme, 0 = blocked | hit rate 1.4% among 96,000 | activation factor at 5 µM;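 active = activation factor of 2 or more for CYP2C9 at a 5 µM dose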;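 also: 0 = sulfaphenazole-blocked wells and 1 = vehicle-only wells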
CYP2C19 inhib – blockers of cytochrome P450 2C19 activity – biochemical, luminescence, ADME assay, primary screen; P33261; CYP2C19 Supersomes, luciferin-H EGE luminescence, 30 min; inhibition, % at 5 µM; hit rate 21% among 96,000; AID 778, 2007;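 active = CYP2C19 inhibition above a set limit at 5 µM in the primary screen, cut at about 50% in these data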;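 also: plate controls were negative control wells for no effect and 2.5 mM tranylcypromine positive control for full effect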
CYP2C19 act – human CYP2C19 activators, primary screen, biochemical, luminescence; Cytochrome P450 2C19 (Homo sapiens), P33261; recombinant CYP2C19, luciferin-H EGE luminescence; stronger effect = higher value; 0 = fully inhibited enzyme, 1 = untreated enzyme; activation factor at 5 µM; 96,000 tested, under 10 active; AID 1025, 2008;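 active = activation factor of at least 2 at 5 µM in the primary screen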;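 also: 0 = wells with 2.5 mM tranylcypromine and 1 = vehicle-only wells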
EphB4 antag – EphB4-ephrin-B2 interaction antagonists, primary screen, biochemical, TNYL-RAW peptide probe, fluorescence polarization; hit rate 0.15% among 97,000; AID 720, 2007; EphB4 LBD / TNYL-RAW-Alexa532 peptide; inhibition, % at 7 µM;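 active = inhibition above the screen-wide mean inhibition plus 3 SD, cut at about 15% in these data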;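 also: 0% = DMSO wells and 100% = excess unlabeled TNYL-RAW peptide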
* hit, by the source's call; / = not tested or not shown. This is a sample that favours compounds with a hit; in the whole collection about 27% have one here.

SMILES	CYP2C9 inh	CYP2C9 act	CYP2C19 inhib	CYP2C19 act	EphB4 antag
CCN=c1scc(-c2ccco2)n1/N=C/c1ccc(O)cc1	-11	1.1	10	0.9	5
COc1ccc(N2CCN(C(=O)CSc3nnc4c(C)cc5ccc(C)c(C)c5n34)CC2)cc1	29	0.7	8	0.9	2
Cc1ccc(CNC(=O)CSc2nc3ccsc3c(=O)n2NC(=O)c2ccccc2)cc1	64*	0.4	4	1	-3
CCOC(=O)C1CCCN(C(=O)c2cc3nc(-c4cccc(OC)c4)cc(C(F)(F)F)n3n2)C1 (stereo not given)	84*	0.2	86*	0.1	1
Brc1ccc(CN2CCSCC2)cc1	44	0.6	59*	0.4	-5
CC(OC(=O)CN1C(=O)NC(C)(C)C1=O)C(=O)c1ccccc1 (stereo not given)	24	0.8	60*	0.4	-5
CCOC(=O)CN1C(=O)C(C)(C)Oc2ccc(C(=O)NC(C)(C)CC)cc21	18	0.8	-5	1.1	1
COCCSc1ccccc1C(=O)Nc1nnc(C)s1	-6	1.1	4	1	-2
Cc1ccc(NC(=O)c2ccco2)c(NC(=O)c2cccs2)c1	-1	1	-9	1.1	3
CCOC(=O)N1CCC(NC(=O)c2cc(C(=O)NCc3cccc(Cl)c3)ccc2CO)CC1	28	0.7	18	0.8	-6
COc1nccnc1NS(=O)(=O)c1ccc(N=Cc2c(C)[nH]n(-c3ccc(C)c(C)c3)c2=O)cc1	12	0.9	2	1	-2
O=C(CSc1n[nH]c(-c2cccs2)n1)N1CCN(S(=O)(=O)c2ccccc2)CC1	51*	0.5	32	0.7	-3
Cc1cc(C)cc(N(C(C)C(=O)NCCC2=CCCCC2)S(C)(=O)=O)c1 (stereo not given)	14	0.9	92*	0.1	4
CCc1c(O)nc(SCC(=O)NCc2ccco2)[nH]c1=O	12	0.9	1	1	10
Cc1ccc(NC(=O)CCNS(=O)(=O)c2ccc3c(c2)oc(=O)n3C)c(C)c1	-22	1.2	11	0.9	0
O=c1oc2ccccc2c2nccnc12	-16	1.2	-14	1.1	-6
O=C(c1ccco1)N(Cc1ccco1)c1ccc(O)cc1	54*	0.5	36	0.6	/
CCCOc1ccc(-c2nc(C#N)c(NCCCn3ccnc3)o2)cc1	/	/	/	/	6
Cc1ccc(C(=O)Nc2cc(Cl)ccc2N2CCCCC2)s1	29	0.7	31	0.7	2
CC(C)OC(=O)c1c(NC(=O)c2cccs2)sc2c1CCCC2	74*	0.3	-4	1	/
CCOC(=O)CSC1=C(C#N)C(c2ccccc2)C(C(C)=O)=C(C)N1 (stereo not given)	59*	0.4	58*	0.4	1
CCCCOc1ccc2c(C)cc(=O)oc2c1OCCCC	/	/	/	/	0
N#Cc1cc(N)ccc1Sc1ccccc1	-104	2*	46	0.5	3
CN=C(Nc1ccc(Cl)cc1)c1ccc(C(F)(F)F)cc1	25	0.7	80*	0.2	1
COc1ccc(CC(=O)Nc2nc3ccccc3s2)cc1S(=O)(=O)N1CCOCC1	64*	0.4	76*	0.2	-13
SMILES	CYP2C9 inh	CYP2C9 act	CYP2C19 inhib	CYP2C19 act	EphB4 antag
COc1ccc(C2NC(=O)NC(O)(C(F)(F)F)C2C(=O)c2ccc(F)cc2)cc1 (stereo not given)	3	1	2	1	-7
Cc1cccc(N(Cc2ccccc2F)S(C)(=O)=O)c1	25	0.7	52*	0.5	/
CCCCC(=O)Nc1ccc(C(=O)Nc2nnc(COC)s2)cc1	29	0.7	10	0.9	4
Cc1oc2c(CN3CCCC3)c(O)ccc2c(=O)c1-c1ccc(Cl)cc1	7	0.9	4	1	0
CCOC(=O)c1ccccc1NC(=O)c1ccc(F)cc1	-9	1.1	-4	1	-9
COc1cccc(OC)c1-c1nn2c(-c3ccco3)nnc2s1	68*	0.3	89*	0.1	/
CCn1cc(C(=O)O)c(=O)c2cnc(N3CCN(C(=O)Nc4cccc5ccccc45)CC3)nc21	0	1	4	1	/
CC(C)n1c(SCC(=O)Nc2nc3ccccc3s2)nc2c1c(=O)n(C)c(=O)n2C	/	/	/	/	3
COc1ccccc1C(=O)Nc1ccc(S(=O)(=O)N2CCOCC2)cc1	-418	5.2*	16	0.8	-6
O=C(COc1ccc(S(=O)(=O)N2CCOCC2)cc1)Nc1ccc(Cl)c(C(F)(F)F)c1	53*	0.5	24	0.8	-4
CCC(=NCc1ccco1)c1c(C(F)(F)F)[nH]n(-c2nc3ccccc3s2)c1=O	70*	0.3	64*	0.4	3
C/C(=C\C(=O)c1ccc(F)cc1)NCc1ccc2c(c1)OCO2	25	0.7	31	0.7	-8
COc1ccc(CCNC(=O)c2sc(=S)n(C)c2N)cc1	60*	0.4	42	0.6	0
COc1ccc(NC(=O)CN2CCN(C3c4ccccc4-c4ccccc43)CC2)c(OC)c1	97*	0	88*	0.1	3
COc1ccc(NC(=O)CSc2ccc(C)cc2)cc1	/	/	/	/	-2
CCn1nnnc1-c1ccc(OC)c(S(=O)(=O)Nc2ccc(C)c(C)c2)c1	62*	0.4	49	0.5	-4
CCCC(=O)c1ccc(N2CCN(C(=O)c3ccc(Br)cc3)CC2)c(F)c1	-2	1	-6	1.1	4
COc1ccc(C)cc1N(CC(=O)Nc1cccc(N(C)S(C)(=O)=O)c1)S(C)(=O)=O	30	0.7	20	0.8	2
Cc1nnc(SCC(=O)Nc2ncc(Cl)cc2Cl)n1Cc1ccccc1	33	0.7	33	0.7	-2
C/C(=N/NC(=O)Cc1cccc2ccccc12)c1cccs1	19	0.8	76*	0.2	-4
O=C(CNS(=O)(=O)c1ccccc1)N1CCN(c2ccccc2)CC1	-9	1.1	3	1	4
CCC(=O)Nc1c2c(nn1-c1ccccc1C)CSC2	/	/	/	/	0
c1ccc(CN2CCN(c3ncnc4c3[nH]c3ccccc34)CC2)cc1	55*	0.5	54*	0.5	0
COc1ccccc1NC(=O)COC(=O)c1ccc(S(=O)(=O)NCc2ccco2)cc1	82*	0.2	7	0.9	5
COCCNC(=O)c1ccc(Cl)c(Cl)c1	-16	1.2	-5	1	-6
Cc1ccc(-c2ccc(CCC(=O)O)n2-c2cccc(O)c2)cc1	57*	0.4	44	0.6	4
COCCNC(=O)c1onc(CSc2ccc(F)c(F)c2)c1C(=O)O	20	0.8	20	0.8	-9
O=C(CCn1nc(-c2ccc(Cl)cc2)ccc1=O)N1CCN(c2ccccn2)CC1	36	0.6	32	0.7	3
COc1ccc(OC)c(-n2c(CN3CCC(C(N)=O)CC3)nc3ccccc3c2=O)c1	32	0.7	21	0.8	-5
COC(=O)C1=C(N)Oc2cc(C)n(CC3CCCO3)c(=O)c2C1c1ccccc1 (stereo not given)	22	0.8	10	0.9	0
